# About 83,000 compounds went through this panel and 20% of them were active in at least one assay; those are over-represented in the sample as a whole.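 Compound tested at a single concentration for 48 hours in 96-well plates; a percent growth value below 10 was scored as active.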 Calls of active or inactive are those of the source.
# System: HT29 colon
# Assay: NCI-60 one-dose screen, 48 h (100 = growth as untreated, 0 = no growth, -100 = all killed)
# Details: 10 µM
# Procedure: Growth inhibition of the HT29 human tumor cell line is measured as a screen for anti-cancer activity. Cells are grown in 96 well plates and exposed to the test compound for 48 hours. Compounds are tested at a single concentration, which is 10^-5 M for most compounds. The reported endpoint is percent growth (GI% or GIPRCNT), where numbers from 0 - 100% represent growth inhibition, and numbers from -100% - 0 represent cell death. For example, a value of 40 represents 60% growth inhibition. A value of 0 means no net growth occurred over the course of the experiment. A value of -40 indicates 40% of cells at the beginning of the experiment died by the end of the experiment. A value of -100 means all cells are dead at the end of the experiment.
# NCI-60 Human Tumor Cell Lines Screen was performed using the standard one-dose NCI protocol, which is described in more detail at https://dtp.cancer.gov/discovery_development/nci-60/default.htm.
# Compounds with GIPRCNT values below 10 were considered active. Activity score was based on GIPRCNT using the following formula: […]
# Score is 0 for GIPRCNT values of 100 or above, 50 for GIPRCNT values of 0, and 100 for GIPRCNT values of -100.
row,Compound,growth
1,Cc1ccc(S(=O)(=O)N2CCc3ccccc3CC2)cc1,91.8% (inactive)
2,O/N=C1\CCC2CCCCC2C1 (stereo not given),99.2% (inactive)
3,CCCN(CCC)CCCNC(=O)c1cc2c(-c3ccc(OC)c(OC)c3)nn(C)c2s1,56.5% (inactive)
4,Cc1ccc(C(=O)O)c(N)c1C,101% (inactive)
5,CCN(CC)CCn1c(=N)n(CC(O)c2ccc(Cl)c(Cl)c2)c2ccccc21 (stereo not given),20.1% (inactive)
6,Cc1cc(Nc2cccc(F)c2)nc(NCc2ccccc2)n1,22.8% (inactive)
7,Cc1ccccc1C1=N[C@@H](Cc2ccccc2)C(=O)c2c(nc3ccccn23)N1,115% (inactive)
8,OC(CNC1CCCC1)Cn1c2ccccc2c2ccccc21 (stereo not given),-0.747% (active)
9,COc1ccc(-c2oncc2-c2cc(OC)c3c(c2)OCO3)cc1,6.55% (active)
10,COc1cc(C(=O)n2nc(N)c3c(C)cc(C)nc32)cc(OC)c1OC,24% (inactive)
11,CCCCOCC(=O)NC(NP(=O)(N(C)C)N(C)C)C(Cl)(Cl)Cl (stereo not given),122% (inactive)
12,CC1(C)CC(OCCCC[P+](c2ccccc2)(c2ccccc2)c2ccccc2)CC(C)(C)N1O,10.6% (inactive)
13,CCCCN(CCCC)c1ccc(C(=NC(C)CCCN(CC)CC)c2ccc(N(C)C)cc2)cc1 (stereo not given),-71.9% (active)
14,O=C1CC[C@@H](C(=O)N[C@H]2CSSC[C@@H](C(=O)NCCc3ccccc3)NC(=O)[C@H](Cc3ccccc3)NC(=O)[C@@H]3CCCN3C(=O)[C@@H]3CCCN3C2=O)N1,102% (inactive)
15,CC(C)c1ncc(CO)n1Cc1c(Cl)cccc1Cl,99.4% (inactive)
16,NC(N)=NS(=O)(=O)c1ccc(Nc2ccc3nnc(-c4ccncc4)n3n2)cc1,104% (inactive)
17,O=c1[nH]c(=O)n(C2C[C@@H](O)[C@@H](CO)O2)cc1F (stereo not given in full),27.2% (inactive)
18,CC(=O)Oc1c(C)c(C)c2c(c1C)CCC(C)(CC(=O)OCCCCCCCCCCC[P+](c1ccccc1)(c1ccccc1)c1ccccc1)O2 (stereo not given),-53.9% (active)
19,COc1cc(CSc2nc3ccc(Cl)cc3c(=O)n2-c2ccccc2)cc(OC)c1OC,67% (inactive)
20,Cc1ccc(C2C=C(c3ccc(Cl)cc3)N=C3SC=CN32)c(Br)c1 (stereo not given),67.9% (inactive)

row,Compound,growth
1,Cc1cccc2c(Nc3ccc(NS(C)(=O)=O)cc3)c3ccc([N+](=O)[O-])cc3nc12,-10.3% (active)
2,C/C(=N\NC(=S)N1CCCC1)c1ccccn1,26.3% (inactive)
3,O=C1/C(=C/c2ccc([N+](=O)[O-])s2)Oc2ccc(Cl)cc21,-36.1% (active)
4,CCN(Cc1ccccc1)C1CCN(Cc2cc(Br)ccc2O)CC1,13.3% (inactive)
5,O=S(=O)(NC1c2ccccc2Oc2ccccc21)c1cc(Cl)ccc1Cl,91.4% (inactive)
6,CCCCCCCOc1cccc(/C=C2/C(=O)N=C3SCCCN32)c1,63.9% (inactive)
7,O=c1cc(CSc2nnc(-c3ccccc3)n2-c2ccc(F)cc2)c2ccc3ccccc3c2o1,96.4% (inactive)
8,O=C(Nc1cccc(Cl)c1)OCC(COC(=O)Nc1cccc(Cl)c1)(COC(=O)Nc1cccc(Cl)c1)[N+](=O)[O-],32% (inactive)
9,CC(=O)Nc1nc(C)c(C(=O)NNC=O)s1,99.8% (inactive)
10,FC(F)(F)c1ccc(-c2cnc(Br)nc2NC2CCCCCC2)cc1,22.3% (inactive)
11,O=C(N/N=c1/ccoc2cccnc12)N1CCN(c2ncccn2)CC1,34.6% (inactive)
12,COc1ccc(-n2nnc3c(sc4ccccc43)c2=O)cc1,43.8% (inactive)
13,COc1ccc(Nc2nc(NCc3ccccc3)c3ccccc3n2)cc1,49% (inactive)
14,Cc1cc(C#Cc2ccccc2)ccc1-n1c(/C=C/c2cc(O)ccc2O)nc2ccccc2c1=O,11.8% (inactive)
15,COc1cccc(-c2nnc(COc3ccc(-c4nc5ccccc5[nH]4)cc3OC)o2)c1,96.1% (inactive)
16,C[n+]1c(/C=C/c2c[nH]c3ccccc23)ccc2ccccc21,49.2% (inactive)
17,CCCOCC(O)CNCCN (stereo not given),102% (inactive)
18,COc1ccc(COC(=O)CC(C)C)cc1,96.1% (inactive)
19,COc1c(C)c(C)c(OC)c2c1[nH]c(=O)c1c3cccnc3cn21,104% (inactive)
20,C=CCn1ccc(=O)nc1SC,97.6% (inactive)

# Reference: PubChem BioAssay (NCI)
